Reference: PubChem BioAssay (Tox21)
Results filed as inconclusive are left out. Calls of active or inactive are those of the source. Unless noted, the call rests on the fitted dose curve; in most records, active means well fitted curve in the direction sought with a large enough effect in the repeat runs; inconclusive means weak or mixed curves; inactive means flat fitted curve, though single readings scatter.

Legend:
[1] = qHTS assay to test for compound auto fluorescence at 535 nm (green) in HEK293 cells (AID 720680)
[2] = qHTS assay to test for compound auto fluorescence at 460 nm (blue) in HEK293 cell free culture (AID 720681)
How it was run: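 Compounds were added to cell-free DMEM with 10% FBS and fluorescence read directly. The blue channel used 405 nm excitation and 460 nm emission, with triamterene as the reference fluorophore.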

[3] = qHTS assay to test for compound auto fluorescence at 535 nm (green) in HEK293 cell free culture (AID 720682)
How it was run: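 Using fluorescein as calibrant, autofluorescence was quantified at 485/535 nm in cell-free DMEM containing 10% FBS after pintool addition of compound or vehicle.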

[4] = qHTS assay to test for compound auto fluorescence at 590 nm (red) in HEK293 cell free culture (AID 720683)
How it was run: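 Cell-free wells of DMEM with 10% FBS received compound, and intrinsic fluorescence was read at excitation/emission 540/590 nm. Values expressed as equivalence to Rose Bengal sodium.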

[5] = qHTS assay to test for compound auto fluorescence at 590 nm (red) in HepG2 cell free culture (AID 720684)
How it was run: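 Compound was pinned into wells holding MEM with 10% FBS and no cells, and red fluorescence was read at Ex/Em 540/590 nm. Signal is expressed as auto fluorescence equivalency relative to Rose Bengal sodium.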

[6] = qHTS assay to test for compound auto fluorescence at 460 nm (blue) in HepG2 cell free culture (AID 720685)
How it was run: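 Compound (23 nL) or DMSO pinned into cell-free MEM with 10% FBS; blue fluorescence read at 405/460 nm excitation/emission, expressed as auto-fluorescence equivalency to triamterene.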

[7] = qHTS assay to test for compound auto fluorescence at 535 nm (green) in HepG2 cell free culture (AID 720686)
[8] = qHTS assay to test for compound auto fluorescence at 460 nm (blue) in HepG2 cells (AID 720687)
How it was run: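 HepG2 cells in MEM with 10% FBS, attached overnight at 37 C, were exposed to compound or DMSO for 1 hr at 37 C, 5% CO2. Blue fluorescence was read at 405/460 nm, with triamterene as reference fluorophore.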

[9] = target: Glucocorticoid receptor (Homo sapiens) (UniProt P04150); test: qHTS assay to identify small molecule agonists of the glucocorticoid receptor (GR) signaling pathway (AID 720691; active means well fitted activation curve with a large enough effect in the signal ratio in the repeat runs, not every such curve was filed as active; the % refers to the signal ratio)
Chain of Glucocorticoid receptor (Homo sapiens) (P04150 whole entry, looked up): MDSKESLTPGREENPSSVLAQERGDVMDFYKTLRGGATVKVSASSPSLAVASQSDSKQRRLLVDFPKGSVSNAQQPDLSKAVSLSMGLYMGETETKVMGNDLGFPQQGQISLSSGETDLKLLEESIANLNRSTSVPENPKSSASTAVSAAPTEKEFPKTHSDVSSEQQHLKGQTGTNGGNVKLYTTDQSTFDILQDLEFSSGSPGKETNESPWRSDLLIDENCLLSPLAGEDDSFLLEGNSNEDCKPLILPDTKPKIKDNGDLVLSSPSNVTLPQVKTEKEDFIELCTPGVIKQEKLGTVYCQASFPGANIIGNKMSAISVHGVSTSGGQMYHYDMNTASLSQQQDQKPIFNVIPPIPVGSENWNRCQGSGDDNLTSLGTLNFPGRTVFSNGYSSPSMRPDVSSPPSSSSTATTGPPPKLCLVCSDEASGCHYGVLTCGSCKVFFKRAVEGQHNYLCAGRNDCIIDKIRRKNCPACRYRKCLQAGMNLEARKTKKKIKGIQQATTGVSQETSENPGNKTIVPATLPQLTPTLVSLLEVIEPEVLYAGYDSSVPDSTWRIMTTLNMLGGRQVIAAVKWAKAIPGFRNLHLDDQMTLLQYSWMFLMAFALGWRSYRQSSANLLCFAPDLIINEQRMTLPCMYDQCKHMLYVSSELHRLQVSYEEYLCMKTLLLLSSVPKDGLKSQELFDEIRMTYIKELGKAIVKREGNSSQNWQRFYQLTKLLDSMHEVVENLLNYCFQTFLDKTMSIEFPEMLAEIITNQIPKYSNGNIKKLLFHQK
How it was run: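 Beta-lactamase reporter activity, read as fluorescence intensity, was measured in GR-bla HeLa cells exposed to compounds for 18 h at 37 C and then loaded with LiveBLAzer B/G FRET substrate for 2 h at room temperature.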

[10] = target: Glucocorticoid receptor (Homo sapiens) (UniProt P04150); test: qHTS assay to identify small molecule antagonists of the glucocorticoid receptor (GR) signaling pathway (AID 720692; active means well fitted inhibition curve with a large enough effect in the signal ratio in the repeat runs, not every such curve was filed as active; the % refers to the signal ratio)
How it was run: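 Fluorescence from cleaved LiveBLAzer B/G FRET substrate reports GRE-driven beta-lactamase in HeLa cells; compounds are tested against 5 nM dexamethasone (final) over 18 h at 37 C, substrate incubation 2 h at room temperature.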
On the % scale 0 is the no-effect control and ±100 the full control effect.

c1ccc(CNCc2ccccc2)cc1
inactive: outcome [1] | Potency [2] | outcome [3] | outcome [4] | outcome [5] | Potency [6] | outcome [7] | Potency [8] | Potency [9]

Cc1cccc(Oc2ccccc2)c1
inactive: outcome [1] | Potency [2] | outcome [3] | outcome [4] | outcome [5] | Potency [6] | outcome [7] | Potency [8] | Potency [9] | Potency [10]

CC(C)(C)c1ccc(OCC2CO2)cc1 (centres undefined)
inactive: outcome [1] | Potency [2] | outcome [3] | outcome [4] | outcome [5] | Potency [6] | outcome [7] | Potency [8] | Potency [9]

C=CC(C)(CCC=C(C)C)OC(=O)c1ccccc1 (centres undefined)
inactive: outcome [1] | Potency [2] | outcome [3] | outcome [4] | outcome [5] | Potency [6] | outcome [7] | Potency [8] | Potency [9]

COc1ccccc1OC(=O)Oc1ccccc1OC
inactive: outcome [1] | Potency [2] | outcome [3] | outcome [4] | outcome [5] | Potency [6] | outcome [7] | Potency [8] | Potency [9]

CCCCOC(=O)c1ccccc1C(=O)OCC(CC)CCCC (centres undefined)
inactive: outcome [1] | Potency [2] | outcome [3] | outcome [4] | outcome [5] | Potency [6] | outcome [7] | Potency [8] | Potency [9]

NC1CCN(c2nc3c(cc2F)c(=O)c(C(=O)O)cn3-c2ccc(F)cc2F)C1 (centres undefined)
inactive: outcome [1] | Potency [2] | outcome [3] | outcome [4] | outcome [5] | Potency [6] | outcome [7] | Potency [8] | Potency [9]

CCN(CCO)CCCC(C)Nc1ccnc2cc(Cl)ccc12 (centres undefined)
inactive: outcome [1] | Potency [2] | outcome [3] | outcome [4] | outcome [5] | Potency [6] | outcome [7] | Potency [8] | Potency [9]

CCCCCCCCCCCCCCCCCBr
inactive: fluorescence, % of fluorescein [1] 0.0114% [at 18.6 µM] | fluorescence, % of fluorescent control [2] -0.0559% [at 18.6 µM] | activity change [3] -0.0304% [at 18.6 µM] | fluorescence, % of fluorescent control [4] -0.288% [at 18.6 µM] | fluorescence, % of Rose Bengal [5] 0.0382% [at 18.6 µM] | fluorescence, % of fluorescent control [6] 0.0584% [at 18.6 µM] | fluorescence, % of fluorescein control [7] 0.134% [at 18.6 µM] | fluorescence, % of fluorescent control [8] 0.0228% [at 18.6 µM] | Potency [9] | Potency [10]

O=C(Cl)c1c(Cl)cccc1Cl
inactive: outcome [1] | Potency [2] | outcome [3] | outcome [4] | outcome [5] | Potency [6] | outcome [7] | Potency [8] | Potency [9]

CCN(CC)CCOC(=O)C1(c2ccccc2)CCCC1
inactive: outcome [1] | Potency [2] | outcome [3] | outcome [4] | outcome [5] | Potency [6] | outcome [7] | Potency [8] | Potency [9]

c1ccc(OCc2ccc(CCCN3CCOCC3)cc2)cc1
inactive: outcome [1] | Potency [2] | outcome [3] | outcome [4] | outcome [5] | Potency [6] | outcome [7] | Potency [8] | Potency [9]

O=C1CCCCCO1
inactive: outcome [1] | Potency [2] | outcome [3] | outcome [4] | outcome [5] | Potency [6] | outcome [7] | Potency [8] | Potency [9]

O=C(CCN1CCN2CCCC2C1)N1c2ccccc2Sc2ccc(Cl)cc21 (centres undefined)
inactive: outcome [1] | Potency [2] | outcome [3] | outcome [4] | outcome [5] | Potency [6] | outcome [7] | Potency [8] | Potency [9] | Potency [10]

COc1ccc2[nH]c(S(=O)Cc3ncc(C)c(OC)c3C)nc2n1 (centres undefined)
inactive: outcome [1] | Potency [2] | outcome [3] | outcome [4] | outcome [5] | Potency [6] | outcome [7] | Potency [8] | Potency [9] | Potency [10]

CCCc1ccccc1
inactive: outcome [1] | Potency [2] | outcome [3] | outcome [4] | outcome [5] | Potency [6] | outcome [7] | Potency [8] | Potency [9] | Potency [10]

NCCCOCCOCCOCCCN
inactive: outcome [1] | Potency [2] | outcome [3] | outcome [4] | outcome [5] | Potency [6] | outcome [7] | Potency [8] | Potency [9]

Cc1ccccn1
inactive: outcome [1] | Potency [2] | outcome [3] | outcome [4] | outcome [5] | Potency [6] | outcome [7] | Potency [8] | Potency [9]

Cc1ccc(C(C)c2ccc(C)c(C)c2)cc1C
inactive: outcome [1] | Potency [2] | outcome [3] | outcome [4] | outcome [5] | Potency [6] | outcome [7] | Potency [8] | Potency [9]

CC1(C)[C@H]2CC[C@]1(C)[C@H](O)C2
inactive: outcome [1] | Potency [2] | outcome [3] | outcome [4] | outcome [5] | Potency [6] | outcome [7] | Potency [8] | Potency [9] | Potency [10]

CCN(CC)C(C)CN1c2ccccc2Sc2ccccc21 (centres undefined)
inactive: fluorescence, % of fluorescein [1] -0.0513% [at 18.6 µM] | fluorescence, % of fluorescent control [2] -0.0592% [at 18.6 µM] | activity change [3] -0.135% [at 18.6 µM] | fluorescence, % of fluorescent control [4] -0.0816% [at 18.6 µM] | fluorescence, % of Rose Bengal [5] -0.332% [at 18.6 µM] | fluorescence, % of fluorescent control [6] 0.0011% [at 18.6 µM] | fluorescence, % of fluorescein control [7] -0.0641% [at 18.6 µM] | fluorescence, % of fluorescent control [8] -0.0255% [at 18.6 µM] | Potency [9]

Cc1nc2ccccc2n1Cc1ccc(Cl)cc1
inactive: outcome [1] | Potency [2] | outcome [3] | outcome [4] | outcome [5] | Potency [6] | outcome [7] | Potency [8] | Potency [9]
